The nature of experiment [1]: viability loss in pontine glioma line – cell-based, SU-DIPG-XIII, MIPE5.0, CellTiter-Glo, qHTS, dose response (AID 1347064; cut-off not given, nearly all actives have AC50 up to about 23 µM;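 as to AC50: cells exposed to compound for 48 hours before the viability read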). The following applies: CellTiter-Glo ATP luminescence. (Cellular ATP, detected with luciferase, serves as a proxy for viable cell number.)
Experiment [2] is described as follows: growth inhibition of DIPG cells – cell-based, MIPE5.0 library, qHTS (AID 1347068; cut-off not given, nearly all actives have IC50 up to about 30 µM). The following applies: SU-DIPG-XXV viability. Background: In qHTS, concentration-response curves come from the screen itself.
The nature of experiment [3]: growth inhibition, single agent or in combination, cell-based, chromothripsis tumors, cisplatin or BGB combos (AID 1671449).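 Also: cells exposed for 96 hours; 0% = vehicle DMSO and 100% = killing by high DMSO.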 The following applies: LFS_MB_P medulloblastoma cells.
Experiment [4] is described as follows: growth inhibition, single agent and combos, cell-based, chromothripsis tumors, cisplatin or BGB combos (AID 1671450).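 Also: cells exposed to compound for four days; 0% = vehicle DMSO and 100% = cell killing by high DMSO.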 The following applies: HDN33 neuroblastoma cells, stronger effect = higher value.
Experiment [5] in a line: growth inhibition, single agents and combos, ICB984, cell-based, cisplatin or BGB combos, synergistic combos for chromothripsis tumors (AID 1671451; call rule not given here;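 also: cells exposed for 96 hours before readout; 0% = vehicle DMSO and 100% = killing by high DMSO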). The following applies: ICB984 medulloblastoma cells, drug combinations, stronger effect = higher value.
Experiment [6] is described as follows: growth inhibition, single agents and combos, LFS_MB_1R, cell-based, cisplatin or BGB combos, synergistic combos for chromothripsis tumors (AID 1671452).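 Also: cells exposed for 96 hours before readout.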 The following applies: LFS_MB_1R medulloblastoma cells, stronger effect = higher value.
The nature of experiment [7]: growth inhibition, single agents and combos, HTB85, cell-based, BGB or cisplatin IC20 combos, synergistic combos for chromothripsis tumors (AID 1671453).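 Also: cells exposed for 96 hours before readout; 0% = vehicle DMSO and 100% = high DMSO killing control.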 The following applies: HTB85 osteosarcoma cells, drug combinations, stronger effect = higher value.
Experiment [8] can be described thus: growth inhibition, single agents and combos, CRL2098, cell-based, BGB or cisplatin IC20 combos, synergistic combos for chromothripsis tumors (AID 1671454).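 Also: cells exposed for 96 h before readout; 0% = vehicle DMSO and 100% = killing by high DMSO.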 The following applies: CRL2098 osteosarcoma cells, drug combinations, stronger effect = higher value.
Experiment [9] is described as follows: growth inhibition, single agents and combos, HD-MB03, cell-based, BGB or cisplatin IC20 combos, synergistic combos for chromothripsis tumors (AID 1671455; in the data active = inhibition above about 83%;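 also: 0% = vehicle DMSO and 100% = high DMSO as cytotoxic control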). The following applies: HD-MB03 medulloblastoma cells, stronger effect = higher value.
A short description of experiment [10]: growth inhibition, single agents and combos, UWB1.289, cell-based, BGB or cisplatin combos, synergistic combos for chromothripsis tumors (AID 1671456).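 Also: cells exposed to compound for four days; 0% = vehicle DMSO and 100% = killing by high DMSO.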 The following applies: UWB1.289 ovarian carcinoma cells, stronger effect = higher value.
Experiment [11] in a line: growth inhibition, single agents and combos, LFS_MB_2R, cell-based, cisplatin combos, synergistic combos for chromothripsis tumors (AID 1671457).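 Also: cells exposed to compound for four days before readout.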 The following applies: LFS_MB_2R medulloblastoma cells, stronger effect = higher value.
The nature of experiment [12]: growth inhibition, MDA-MB-436, cell-based, BGB or cisplatin combos, synergistic combos for chromothripsis tumors (AID 1671458; call rule not given here;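 also: cells exposed for 96 hours; 0% = vehicle DMSO and 100% = killing by high DMSO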). The following applies: MDA-MB-436 breast carcinoma growth inhibition, drug combinations, stronger effect = higher value.
Experiment [13] can be described thus: UWB1.289_BRCA1 ovarian cancer growth, cell-based, BGB or cisplatin combinations (AID 1671459). The following applies: UWB1.289 BRCA1 ovarian carcinoma, drug combinations, stronger effect = higher value.
Experiment [14] in a line: drug combination toxicity in non-malignant astrocytes – cell-based, BGB or cisplatin IC20 combos, cytotoxicity control for chromothriptic childhood tumor combination screen (AID 1671460).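 Also: cells exposed to compounds for 96 hours before viability readout; 0% = vehicle and 100% = killing control.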 The following applies: Human astrocytes, viability inhibition, drug combinations, at 0.5 µM, stronger effect = higher value.
The nature of experiment [15]: BT084 cell growth, single and combined drugs, ICGC_MB145, cisplatin and BGB IC40 combos (AID 1671461).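 Also: cells exposed to drugs for 96 hours; 0% = vehicle DMSO and 100% = high DMSO full killing control.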 The following applies: BT084 medulloblastoma cells, drug combinations, stronger effect = higher value.
A short description of experiment [16]: RCMB18 cell growth, single agent and combined, cisplatin and BGB IC40 combos (AID 1671462).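 Also: cells exposed to compound for four days.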 The following applies: RCMB18 medulloblastoma cells, stronger effect = higher value.
Experiment [17] is described as follows: CRL1545 cell growth, single agent and combined, cisplatin and BGB IC20 combos (AID 1671464).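 Also: cells exposed to compound for 96 hours before readout; 0% = vehicle DMSO and 100% = high DMSO killing control.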 The following applies: CRL1545 osteosarcoma cells, stronger effect = higher value.
A short description of experiment [18]: viability loss in pontine glioma line – cell-based, SU-DIPG-XXV, MIPE5.0, CellTiter-Glo, qHTS, dose response (AID 1347065; cut-off not given, nearly all actives have AC50 up to about 26 µM;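 also: cells exposed to compound for 48 hours before ATP readout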). The following applies: CellTiter-Glo ATP luminescence.
A short description of experiment [19]: JHH-DIPG-1 glioma cell viability, MIPE5.0 library, CellTiter-Glo luminescence, qHTS (AID 1347067; cut-off not given, nearly all actives have AC50 up to about 26 µM;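 also: cells exposed to compound for 48 hours before readout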). The following applies: JHH-DIPG-1 glioma viability, CellTiter-Glo ATP luminescence.
A short description of experiment [20]: viability loss with induced miR-34 in A549 – imaging, A549 dox-inducible miR-34, nuclei and caspase counts, primary screen (AID 1347080;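 active = compounds whose cell count with miR-34 switched on is under 0.7 times the count with it off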). The following applies: A549 miR-34 inducible, Hoechst nuclei count, 48 h.
Experiment [21] is described as follows: MELAS cybrid and Rieske KO viability enhancers – cell-based, MELAS cybrids, Rieske KO mouse fibroblasts, CellTiter-Glo, primary screen (AID 1508586;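 active = mean z-score across replicates of 1.96 or higher in either the MELAS or the Rieske mutant cell line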;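 also: z relative to plate mean and SD of compound and empty wells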). The following applies: low glucose.
[22] abbreviates: measured here: combination with BGB IC40, at 0.05 µM.
The mark [23] stands for this setting: measured here: with BGB IC20 combination, at 0.5 µM.
The mark [24] stands for this setting: measured here: with cisplatin IC20 combination, at 0.5 µM.
Where [25] appears, read: measured here: combination with cisplatin, at 0.5 µM.
Setting [26] is: measured here: combination with cisplatin, at 5 µM.

Results filed as inconclusive are left out. Active and inactive are the calls of the source. Rule as the data show it, unless noted: active = inhibition above about 80%; inactive = the rest.

In general, AC50 refers to the midpoint of the concentration-response curve, whichever way the signal moves. By inhibition is commonly meant the relative decrease from the control value, in per cent. On to `O=c1[nH]c([C@@H]2CCCN2)nc2c1oc1ccc(Cl)cc12`, for which, in [1], the AC50 was 20.9 µM (active). The outcome in [2] was inactive. In addition, the inhibition is -0.05% (inactive) in experiment [3] (at 0.5 µM, stronger effect = higher value); -31.4% in experiment [3] (measured here: combination with BGB IC20, at 0.005 µM); 94.4% in [3] (measured here: combination with BGB IC40, at 0.005 µM); -14% in experiment [3] (setting [22]); 64.5% in experiment [3] (measured here: combination with cisplatin, at 0.5 µM, stronger effect = higher value); -16.4% in experiment [3] (measured here: combination with cisplatin, at 5 µM, stronger effect = higher value). In addition, the inhibition in [4] (BGB combo, at 5 µM) is 1.11%; in experiment [4] (at 0.5 µM), -21.3% (inactive); in [4] (cisplatin combo, at 5 µM), -6.62%; in experiment [4] (setting [23]), -15.4%; in [4] (setting [24]), -18.8%; in [4] (single agent, at 5 µM) it was 3.38%. Besides, the inhibition in [5] (BGB IC20 combo, at 0.005 µM) was -39.5%; in experiment [5] (BGB IC40 combo, at 0.005 µM), -26.9%; in [5] (BGB IC40 combo, at 0.05 µM), -16.5%; in experiment [5] (at 0.5 µM), -16.4% (inactive); in experiment [5] (cisplatin combo, at 0.05 µM), -22.5%; in experiment [5] (cisplatin combo, at 0.5 µM) it was -15.6%. Moreover, the inhibition was 4.34% in experiment [5] (cisplatin combo, at 5 µM); -19.5% in experiment [5] (measured here: 5 uM single agent, at 5 µM); -31% (inactive) in experiment [6] (at 0.5 µM); -29.1% in experiment [6] (setting [22]); -68.3% in [6] (setting [25]); -10.2% in experiment [6] (setting [26]). Also, the inhibition is -12.9% (inactive) in [7] (at 0.5 µM); -9.31% in experiment [7] (measured here: with BGB IC20, at 0.5 µM); -19.7% in [7] (measured here: with BGB IC20, at 5 µM); -5.61% in [7] (measured here: with cisplatin IC20, at 0.5 µM); -2.34% in experiment [7] (measured here: with cisplatin IC20, at 5 µM); -2.45% in experiment [7] (single agent, at 5 µM). Moreover, the inhibition in experiment [8] (at 0.5 µM) was -86.2% (inactive); in experiment [8] (measured here: combination with BGB at IC20, at 0.5 µM), -77.4%; in [8] (measured here: combination with cisplatin at IC20, at 0.5 µM) it was -117%; in experiment [9] (at 0.5 µM), -12.2% (inactive); in [9] (measured here: combo with BGB at IC20, at 0.5 µM), -2.56%; in experiment [9] (measured here: combo with cisplatin at IC20, at 0.5 µM) it was -27.5%. Also, the inhibition is -17.8% (inactive) in experiment [10] (at 0.5 µM); -12.3% in experiment [10] (measured here: inhibition with BGB combination, at 0.05 µM); -25.4% in experiment [10] (measured here: inhibition with cisplatin combination, at 0.05 µM); -16% (inactive) in experiment [11] (at 0.5 µM); -22.2% in [11] (setting [25]); -24.3% in experiment [11] (setting [26]). For the same compound, the inhibition is -35% (inactive) in [12] (at 0.5 µM); -39.6% in experiment [12] (measured here: BGB combination, at 0.5 µM); -62.1% in [12] (measured here: BGB combination, at 5 µM); -52.2% in experiment [12] (measured here: cisplatin combination, at 0.5 µM); -71.9% in experiment [12] (measured here: cisplatin combination, at 5 µM); -4.02% in [13] (BGB combination, concentration series, at 5 µM). Further, the inhibition is -15.4% (inactive) in [13] (at 0.5 µM); -5.14% in [13] (cisplatin combination, concentration series, at 5 µM); 1.64% (inactive) in [14]; 11.1% in experiment [14] (measured here: combo with BGB IC20); -0.305% in [14] (measured here: combo with cisplatin IC20); 18.2% (inactive) in [15] (at 0.5 µM). The inhibition in [15] (cisplatin combination, at 0.5 µM) was 0.765%; in experiment [15] (cisplatin combination, at 5 µM), -129%; in [15] (measured here: BGB IC40 combination 0.05 uM, at 0.05 µM), -10.1%; in experiment [15] (single agent, at 5 µM) it was 7.55%; in experiment [16] (at 0.5 µM), -15.8% (inactive); in [16] (cisplatin combo, at 5 µM) it was -8.27%. Also, the inhibition in [16] (measured here: BGB IC40 combination, at 0.05 µM) is 3.23%; in [16] (setting [25]), -15.3%; in [16] (single agent, at 5 µM) it was -12.8%; in experiment [17] (at 0.5 µM), -44.6% (inactive); in [17] (setting [23]), -65.7%; in experiment [17] (setting [24]), -36.2%. The inhibition in [17] (single agent, at 0.05 µM) was -56%; in experiment [17] (single agent, at 5 µM) it was -51.5%.
With `Cc1nnn(C)c1-c1cnc2c3ccc(C(C)(C)O)cc3n([C@H](c3ccccc3)C3CCOCC3)c2c1`, the half-maximal activity concentration (AC50) was 0.372 µM (active) in experiment [18] and 8.33 µM (active) in experiment [19].
Regarding `CC1(C)CC[C@]2(C(=O)O)CC[C@]3(C)C(=CC[C@@H]4[C@@]5(C)C[C@@H](O)[C@H](O)C(C)(C)[C@@H]5CC[C@]43C)[C@@H]2C1`, in experiment [18], the concentration at half-maximal activity (AC50) is 20.9 µM (active).
In the case of `C[C@@H]1C[C@H](N)C[C@H](c2ccncc2NC(=O)c2ccc(F)c(-c3c(F)cccc3F)n2)C1`, in experiment [18], the concentration at half-maximal activity (AC50) is 9.34 µM (active).
The same measure, in the same setting: then `O=C(NCCCNc1nc(Nc2cccc(CN3CCOCC3)c2)ncc1C1CC1)C1CCC1`, with 7.42 µM (active); and `CC1=C2C[C@H]3[C@@H](CC[C@@H]4C[C@H](NS(C)(=O)=O)CC[C@@]43C)[C@@H]2CC[C@@]2(C1)O[C@@H]1C[C@H](C)CN[C@H]1[C@H]2C`, with 20.9 µM (active).
Consider `C=CC(=O)Nc1ccc(F)c(-c2ncnc3[nH]cc(C(=O)OCC)c23)c1`, for which the half-maximal activity concentration (AC50) in [18] and in experiment [19] was 18.6 µM (active) throughout.
Consider `OCCOc1ccc(/C(=C(/CCCl)c2ccccc2)c2ccccc2)cc1`, for which the call in experiment [1] and in [2] was inactive.
On to `O=C(Nc1cnccc1Cl)N1CCN(Cc2ccc3c(c2)OC(F)(F)O3)CC1`, for which the compound was called inactive in experiment [1] and in experiment [2].
With `Nc1ncnc2c1c(COc1cccc(Cl)c1)nn2C1CCOCC1`, the result in experiment [1] and in [2] was inactive.
Turning to `COc1cc2ncnc(Nc3cccc(Cl)c3F)c2cc1OC(=O)N1CCN(C)C[C@H]1C`, the outcome in experiment [1] and in experiment [2] was inactive.
As for `C#Cc1cccc(Nc2ncnc3cc4c(cc23)OCCOCCOCCO4)c1`, the result in [1] was inactive. For the same compound, the fold change was 1.01 (inactive) in [20] (stronger effect = lower value, cell number ratio, induced over uninduced) and 0.44 in [20] (measured here: relative caspase fold change +Dox/-Dox). The cell count is 7300 in experiment [20] (measured here: total cells with miR-34 induction, stronger effect = lower value) and 7200 in experiment [20] (measured here: total cells without miR-34 induction). Moreover, the z-score in experiment [21] (MELAS cybrid survival, CellTiter-Glo 48 h, stronger effect = higher value) was 0.219 (inactive); in experiment [21] (Rieske KO mouse fibroblast survival, CellTiter-Glo 72 h), 0.164.

(Values after PubChem BioAssay.)
